# Experimental data as given in PubChem BioAssay (NCI).
# About 83,000 compounds went through this panel and 20% of them were active in at least one assay; those are over-represented in the sample as a whole.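 For each line, cells grew in 96-well plates with the test compound present at a single concentration for 48 hours.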 Unmarked numbers belong to inactive results. Active and inactive are the calls of the source. Rule for the calls: active = growth percent below 10; inactive = the rest.
# What was measured:
# Experiment in all cases: NCI-60 one-dose screen, 48 h (100 = growth as untreated, 0 = no growth, -100 = all killed)
# Conditions in all cases: 10 µM
# HCT-15 colon = tested on: HCT-15 colon
# HT29 colon = tested on: HT29 colon
# SNB-75 CNS = tested on: SNB-75 CNS
# SNB-19 CNS = tested on: SNB-19 CNS
# U251 CNS = tested on: U251 CNS
# PC-3 prostate = tested on: PC-3 prostate
# SK-MEL-5 melanoma = tested on: SK-MEL-5 melanoma
# UACC-62 melanoma = tested on: UACC-62 melanoma
# LOX IMVI melanoma = tested on: LOX IMVI melanoma
# SK-MEL-28 melanoma = tested on: SK-MEL-28 melanoma
# SK-MEL-2 melanoma = tested on: SK-MEL-2 melanoma
# EKVX NSCLC = tested on: EKVX NSCLC
# SN12C renal = tested on: SN12C renal
# UO-31 renal = tested on: UO-31 renal
# TK-10 renal = tested on: TK-10 renal
# ACHN renal = tested on: ACHN renal
# A498 renal = tested on: A498 renal
# CCRF-CEM leukemia = tested on: CCRF-CEM leukemia
# MOLT-4 leukemia = tested on: MOLT-4 leukemia
# CAKI-1 renal = tested on: CAKI-1 renal
Structure (SMILES),growth (HCT-15 colon),growth (HT29 colon),growth (SNB-75 CNS),growth (SNB-19 CNS),growth (U251 CNS),growth (PC-3 prostate),growth (SK-MEL-5 melanoma),growth (UACC-62 melanoma),growth (LOX IMVI melanoma),growth (SK-MEL-28 melanoma),growth (SK-MEL-2 melanoma),growth (EKVX NSCLC),growth (SN12C renal),growth (UO-31 renal),growth (TK-10 renal),growth (ACHN renal),growth (A498 renal),growth (CCRF-CEM leukemia),growth (MOLT-4 leukemia),growth (CAKI-1 renal)
CCOC(=O)c1cc(C(=O)c2cc(OC)cc(OC)c2)n2ncc3ccccc3c12,29.8%,2.01% (active),-10% (active),46.8%,-13.4% (active),31.7%,18.7%,41.7%,9.99% (active),63%,15.4%,61.5%,39.9%,19%,-8.97% (active),2.48% (active),16.5%,23.5%,29%,–
COc1ccc2c(c1)OC(N)=C(C#N)C2c1cc(OC)c(OC)c(OC)c1 (centres undefined),14.2%,0.78% (active),44.7%,44.7%,6.72% (active),19.7%,-46.2% (active),39%,12.7%,62.7%,27.3%,49.7%,25%,47.2%,–,32.8%,-14.1% (active),7.72% (active),7.89% (active),30.4%
CN(C)CCOc1cccc(NC2=C(Cl)C(=O)C(Nc3cccc(OCCN(C)C)c3)=C(Cl)C2=O)c1,-78.6% (active),-80% (active),84%,6.1% (active),-93.2% (active),5.48% (active),-95.2% (active),-82.2% (active),-81.5% (active),-63.9% (active),-73.8% (active),-92.3% (active),-76.3% (active),-100% (active),-100% (active),-100% (active),77.1%,-26.6% (active),-38.5% (active),–
COc1ccc(Cl)cc1Nc1nc(C(F)(F)F)ccc1C(=O)N/N=C/c1ccc(Cl)cc1,25.4%,25.2%,33.8%,60.2%,29.9%,34.6%,24.3%,24.1%,26.7%,51.2%,26.4%,56.6%,49%,18.8%,–,36.8%,-35.2% (active),1.78% (active),–,13.3%
O=C(N/N=C/c1c(Cl)cccc1Cl)c1ccccc1Nc1cccc(C(F)(F)F)c1,88.5%,103%,105%,97%,89.9%,89.9%,72.9%,87.1%,76.3%,99.5%,71.4%,89.8%,92.6%,93.7%,–,102%,-5.76% (active),73.1%,77.9%,95.5%
O=[N+]([O-])c1cc(Cl)cc(Cl)c1O,101%,97.7%,90.8%,103%,104%,103%,101%,103%,92.6%,102%,103%,96%,101%,84%,95.1%,99.4%,106%,98.7%,106%,–
COc1cc2cc(Oc3ccc(NC(=O)Nc4ccc(Cl)c(C(F)(F)F)c4)cc3)c(C)nc2cc1OC,1.27% (active),-24.9% (active),12.5%,23.7%,-80.4% (active),-0.614% (active),-73.4% (active),-51.5% (active),-81.3% (active),-35.9% (active),-49.8% (active),8.83% (active),13.2%,-45.1% (active),–,13.6%,10.5%,-17.6% (active),-27.9% (active),-8.92% (active)
O=S(=O)(O)c1cccc(Nc2ccc3ccccc3c2)c1,110%,99%,78.2%,96.3%,95.5%,79%,99%,88.1%,93.4%,108%,93.7%,105%,92.5%,68.9%,115%,98%,96.7%,–,95.3%,–
CS(=O)(=O)c1nccc(-c2c(-c3cccc(O)c3)nc3sccn23)n1,101%,91.7%,70.4%,103%,91.9%,96.8%,86%,85.9%,91.5%,94%,107%,88.7%,91%,66.5%,–,86.2%,70.5%,90%,93%,95.5%
CN1CCN(CC(=O)Nc2cccc(-n3cc(-c4ccncc4)c(-c4ccc(Cl)c(O)c4)n3)c2)CC1,40.5%,4.08% (active),30.5%,55.5%,30.8%,26.6%,27.3%,48.3%,14.6%,60.8%,28.2%,63.6%,64.9%,50.2%,103%,44.7%,35.6%,23.9%,26.4%,–
COc1cc2cc(Oc3ccc(NC(=O)Nc4cccc(C(F)(F)F)c4)cc3)c(C)nc2cc1OC,15.2%,6.55% (active),13%,31.4%,-85.7% (active),0.0827% (active),-86.1% (active),14.5%,9.78% (active),26.7%,-35.8% (active),15.4%,17.2%,11.3%,–,11.2%,21.7%,6.41% (active),0.812% (active),9.13% (active)
Clc1ccc(/C=C2\CCCC3C2=Nc2ccccc2NC3c2ccc(Cl)cc2)cc1 (centres undefined),63.7%,16%,88.2%,92%,20.8%,77.3%,88.7%,74.2%,-27.5% (active),101%,92.1%,89.3%,85.3%,70.7%,–,97.3%,67.2%,75.9%,–,91.3%
CCc1ccc(-c2ccc(-n3nc(C)c4c(N)nc(Cc5ccccc5)nc43)cc2)cc1,60.6%,78.8%,65%,66.3%,68%,54.7%,95.5%,73.1%,51.1%,92.4%,36%,83.8%,71.1%,59.2%,75%,35.5%,73.4%,–,55.7%,–
COc1cc2c(Nc3ccc(S(N)(=O)=O)cc3)ncnc2c(OC)c1OC,98%,105%,89.5%,93.5%,96.9%,84.7%,91.4%,97.4%,99.9%,98.7%,92.4%,100%,93.5%,67.3%,–,99.4%,103%,92.5%,97.3%,92%
COc1cc(C2CC(c3ccccc3)=NN2C(C)=O)cc(OC)c1OC (centres undefined),25.6%,11.4%,-17.1% (active),49%,27.7%,37.3%,35.3%,44.6%,41.7%,59.3%,47.6%,51%,63.5%,58.1%,–,54.9%,50.6%,34.5%,29%,38.8%
Cc1nn(-c2ccc(-c3ccc(OC(F)(F)F)cc3)cc2)c2nc(Cc3ccccc3)nc(N)c12,76.9%,59.6%,34.9%,39.3%,20.7%,64.4%,87.7%,85.6%,31%,103%,87.6%,72.3%,62.8%,28.3%,68.1%,16.7%,94.2%,–,68.6%,–
